Drawing on PubChem BioAssay (NCATS), this text covers Potency and activity change, negative = inhibition for 39 compounds.

Several values for one entry are separate records, joined by “and”; a condition that tells them apart may be missing. Equal entries are not always repeated. Records with an inconclusive call do not appear. A call without a number means that no potency is given here. Activity calls are given as the source filed them. The call rests on the fitted dose curve.
Potency means the concentration at half of the fitted maximal effect.

The nature of the assay: Primary qHTS to identify inhibitors of SARS-CoV-2 cell entry (AID 1645846). Further: nearly all actives have a fitted effect of over 45% in size. The following applies: SARS-CoV-2 pseudovirus cell entry assay, luminescence; activity change, negative = inhibition: at 57.1 µM (top of the series) unless noted; series mostly up to 57.1 µM. In short, it runs like this: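 Luminescence readout (Bright-Glo luciferase) 48 h after pseudoparticle addition. HEK293-ACE2 cells, 1500/well; compound pre-incubation 1 h; Normalized to spike PP and bald PP.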
In general terms: In qHTS, concentration-response curves come from the screen itself.
For `Nc1ccc(S(=O)(=O)Nc2ccc(Cl)nn2)cc1`, the Potency result was “inactive”. Turning to `O=C(c1ccccc1)C(O)c1ccccc1` (centres undefined), the Potency result is “inactive”. As to `CCCCCCCCCCCCCCCCCCO`, the activity change, negative = inhibition is 0.247%. On to `NS(=O)(=O)c1ccc(Cl)c(S(N)(=O)=O)c1`, for which the Potency entry was “inactive”. Consider `CCOC(=O)Oc1ccc(CCNC(=O)[C@H](CCSC)NC(C)=O)cc1OC(=O)OCC`, for which the Potency entry is “inactive”.

Turning to `O=S(=O)(O)c1ccc2nc(-c3ccccc3)[nH]c2c1`, the Potency result is “inactive”. As to `Cc1cc2cc3c(C)cc(=O)oc3c(C)c2o1`, the Potency entry is “inactive”.

In the case of `COCCCOc1ccnc(CS(=O)c2nc3ccccc3[nH]2)c1C` (centres undefined), the activity change, negative = inhibition worked out at 1.47%. Regarding `NC(=O)NC1N=C([O][Al])NC1=O` (centres undefined), the activity change, negative = inhibition was -0.751%. As for `CC[N+](CC)(CCNC(=O)C(=O)NCC[N+](CC)(CC)Cc1ccccc1Cl)Cc1ccccc1Cl`, the Potency entry is “inactive”.

On to `O=C(OOC(=O)c1ccccc1)c1ccccc1`, for which the Potency entry is “inactive”. Regarding `CN1CCN2c3ncccc3Cc3ccccc3C2C1` (centres undefined), the activity change, negative = inhibition was -27.6% and -19.2%. For `CC(=O)OC(C)C[N+](C)(C)C` (centres undefined), the Potency result was “inactive”. Regarding `C[N+](C)(C)CCCCCC[N+](C)(C)C`, the activity change, negative = inhibition was -3.21%. On to `NC(CO)(CO)CO`, for which the Potency entry is “inactive”.

With `O=C1c2ccccc2C(=O)c2c1ccc(O)c2O`, the Potency entry is “inactive”. On the same count and under the same terms, the entry for `CC(=O)N(c1onc(C)c1C)S(=O)(=O)c1ccc(N)cc1` is “inactive”; for `NC(=O)NC1NC(=O)NC1=O` (centres undefined) it is “inactive”. Regarding `CN=C(NC#N)NCCSCc1nc[nH]c1C`, the activity change, negative = inhibition was 4.18%. Take `CCn1cc(C(=O)O)c(=O)c2cc(F)c(N3CCNC(C)C3)c(F)c21` (centres undefined): the Potency entry is “inactive”. For `CC(=O)c1ccc(S(=O)(=O)NC(=O)NC2CCCCC2)cc1`, the activity change, negative = inhibition was found to be 4.85%. As to `Cc1nnc(SCC2=C(C(=O)O)N3C(=O)[C@@H](NC(=O)Cn4cnnn4)[C@H]3SC2)s1`, the Potency result is “inactive”. With `CC(=O)NC[C@H]1CN(c2ccc(N3CCOCC3)c(F)c2)C(=O)O1`, the activity change, negative = inhibition was -4.07%. Take `CCOc1ccc(NC(=O)CC(C)O)cc1` (centres undefined): the activity change, negative = inhibition is -25.9%. As for `Cc1c(C(C)C)c(=O)n(-c2ccccc2)n1C`, the activity change, negative = inhibition is -4.29%.

On to `COc1cccc(OC)c1C(=O)N[C@@H]1C(=O)N2[C@@H]1SC(C)(C)[C@@H]2C(=O)O`, for which the activity change, negative = inhibition is -19.9%.

On to `COc1cc(NS(=O)(=O)c2ccc(N)cc2)nc(C)n1`, for which the Potency result is “inactive”.

Consider `NC(N)=Nc1nc(CSCC/C(N)=N/S(N)(=O)=O)cs1`, for which the Potency entry was “inactive”. As to `CN(C)C(=O)Oc1ccc[n+](C)c1`, the Potency result was “inactive”. Regarding `COc1cc(NS(C)(=O)=O)ccc1Nc1c2ccccc2nc2ccccc12`, the Potency was 1 µM (active) and 708 nM (active). In the case of `CCCCC[C@H](O)/C=C/[C@@H]1[C@H]2C/C(=C/CCCC(=O)O)O[C@H]2C[C@H]1O`, the activity change, negative = inhibition is -21%.

Consider `CCCC(O)C(CC)CO` (centres undefined), for which the Potency entry was “inactive”. In the case of `O=C(O)CCCCC1CCSS1` (centres undefined), the Potency entry was “inactive”. For `CCCCC(=O)OCC(=O)[C@H]1[C@H](C)C[C@H]2[C@@H]3C[C@H](F)C4=CC(=O)C=C[C@]4(C)[C@@]3(F)[C@@H](O)C[C@@]21C`, the Potency result was “inactive”. As for `C/C(=N\O)[C@@H](C)NCC(C)(C)CN[C@H](C)/C(C)=N/O`, the Potency entry was “inactive”.

Take `Cn1nnc2c(C(N)=O)ncn2c1=O`: the activity change, negative = inhibition is -15.9% and -14.8%. Turning to `C[C@H](NC(CCc1ccccc1)C(=O)O)C(=O)N1CCC[C@H]1C(=O)O` (some centres undefined), the Potency result is “inactive”.

As for `CCN1CCN(C(=O)N[C@@H](C(=O)N[C@@H]2C(=O)N3[C@@H]2SC(C)(C)[C@H]3C(=O)O)c2ccccc2)C(=O)C1=O`, the Potency entry is “inactive”.

For `NCC(=O)CCC(=O)O`, the activity change, negative = inhibition is -19.8%.
